Data from PubChem BioAssay (NCI).
This is part of a sample that, as a whole, favours compounds with a hit. Of some 83,000 tested, about 20% had one in any assay.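 Single-concentration screen, 48 h exposure, 96-well plates. Endpoint: percent growth. Below 10 = active.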 Values without a mark were called inactive. Active and inactive are the calls of the source.

Key:
Assay in all cases: NCI-60 one-dose screen, 48 h (100 = growth as untreated, 0 = no growth, -100 = all killed)
Conditions in all cases: 10 µM unless noted
SK-MEL-2 melanoma = system: SK-MEL-2 melanoma
SN12C renal = system: SN12C renal
UO-31 renal = system: UO-31 renal
TK-10 renal = system: TK-10 renal
ACHN renal = system: ACHN renal
CAKI-1 renal = system: CAKI-1 renal
A498 renal = system: A498 renal
CCRF-CEM leukemia = system: CCRF-CEM leukemia
MOLT-4 leukemia = system: MOLT-4 leukemia
RPMI-8226 leukemia = system: RPMI-8226 leukemia
OVCAR-8 ovarian = system: OVCAR-8 ovarian
OVCAR-5 ovarian = system: OVCAR-5 ovarian
OVCAR-4 ovarian = system: OVCAR-4 ovarian
SK-OV-3 ovarian = system: SK-OV-3 ovarian
IGROV1 ovarian = system: IGROV1 ovarian
OVCAR-3 ovarian = system: OVCAR-3 ovarian
HS 578T breast = system: HS 578T breast
NCI/ADR-RES ovarian = system: NCI/ADR-RES ovarian
SR leukemia = system: SR leukemia

Structure (SMILES)	growth (SK-MEL-2 melanoma)	growth (SN12C renal)	growth (UO-31 renal)	growth (TK-10 renal)	growth (ACHN renal)	growth (CAKI-1 renal)	growth (A498 renal)	growth (CCRF-CEM leukemia)	growth (MOLT-4 leukemia)	growth (RPMI-8226 leukemia)	growth (OVCAR-8 ovarian)	growth (OVCAR-5 ovarian)	growth (OVCAR-4 ovarian)	growth (SK-OV-3 ovarian)	growth (IGROV1 ovarian)	growth (OVCAR-3 ovarian)	growth (HS 578T breast)	growth (NCI/ADR-RES ovarian)	growth (SR leukemia)
N=C(N)c1ccc(-c2ccc(-c3ccc(Cl)cc3)o2)nc1	-90.7% (active)	-80.7% (active)	-85.8% (active)	-95.1% (active)	-91.5% (active)	-85.5% (active)	-58.4% (active)	-57.5% (active)	102%	-62.4% (active)	-43.4% (active)	-83.8% (active)	-73.6% (active)	-96.7% (active)	-60.6% (active)	-98.3% (active)	-57.2% (active)	-69.7% (active)	–
Cc1cc(Nc2nc(-c3ccc(F)cc3)nc3ccccc23)n[nH]1	27.7%	61.6%	32%	32.6%	39.4%	-7.57% (active)	1.89% (active)	–	64.1%	94.8%	95%	70.3%	41%	21%	11.3%	61.5%	25.1%	71%	20.4%
COc1ccc(-n2c(C)cc(-c3ccccc3)c2C)cc1	40%	50.5%	52.3%	57.3%	62.5%	29.3%	35.2%	29.4%	17.8%	14.9%	51.6%	63.8%	38%	83.2%	72%	75.5%	74.1%	40.2%	–
O=C(/C=C/c1ccccc1)n1c(-c2ccc(Cl)cc2)nc2ccccc21	-36% (active)	-48.5% (active)	-39% (active)	18.6%	-49.9% (active)	-39.4% (active)	-14.6% (active)	-23.9% (active)	21.9%	-31.1% (active)	-31.3% (active)	-48.1% (active)	30%	24%	10.4%	-57.2% (active)	20%	10.8%	–
CCN(CC)CCCC(C)N=c1cc(Nc2cc(=NC(C)CCCN(CC)CC)c3cc(OC)ccc3o2)oc2ccc(OC)cc12 (stereo not drawn)	-83.9% (active)	-9.47% (active)	-88.8% (active)	-50.2% (active)	-14.1% (active)	-39.7% (active)	-8.63% (active)	-41.7% (active)	-55.8% (active)	-38.3% (active)	-1.52% (active)	-28.3% (active)	-48.8% (active)	7.55% (active)	-5.22% (active)	-20.8% (active)	27.5%	3.48% (active)	–
Cc1ccc(Cn2c(-c3cccs3)nc3ccccc32)cc1	101%	98.6%	59.5%	89.8%	86.4%	86.3%	80.2%	90.3%	93.2%	77.8%	82.3%	98.8%	76.6%	100%	–	93.9%	89.2%	85.6%	–
c1cc(-c2ccc3c(c2)OCO3)n2nccc2n1	108%	108%	90.9%	104%	98.2%	94.4%	81.5%	100%	97.1%	97.1%	98.6%	94.2%	98.1%	106%	102%	103%	105%	–	–
Oc1ccc(N=Cc2ccccc2)cc1	94%	96.5%	77.5%	108%	57.3%	105%	78.1%	5.42% (active)	3.61% (active)	55.4%	86.8%	104%	79.7%	119%	97.1%	7.09% (active)	103%	101%	–
CN1CCN(c2ccc3cc(-c4nc5ccccc5[nH]4)c(=O)oc3c2)CC1	105%	93.7%	65.5%	119%	89.3%	84.8%	86.3%	73.6%	88.4%	64.5%	94.7%	102%	70.3%	101%	79.9%	97.2%	96.1%	86.9%	–
COc1ccc(-n2cnc3c(sc4ncc(Cl)cc43)c2=O)cc1	120%	101%	5.62% (active)	89.9%	82.1%	86.6%	76.8%	–	96.6%	48.2%	87.9%	98.6%	101%	84.8%	65.7%	53.8%	–	–	71.2%
COc1cc(/C=C2\CCCC3=C2NC(C)=NC3c2cc(OC)c(OC)c(OC)c2)cc(OC)c1OC (stereo not drawn)	26.6%	10.8%	51.1%	44.5%	12.5%	11.4%	16.3%	-19.1% (active)	-22.9% (active)	-15.1% (active)	5.87% (active)	10.8%	42.2%	43.9%	30.7%	28%	48.6%	14.5%	–
Cn1c(C(N)=O)cc2c1-c1nc(NC3CCCCC3)ncc1CCC2	105%	90.9%	67.2%	89.4%	85.8%	83.3%	46%	–	85.1%	93.5%	88.1%	64.6%	93.4%	91.3%	113%	97.1%	58.5%	91.5%	92.5%
CN(C)c1ccc(-c2ccc(-c3ccc(C(=N)N)cn3)o2)cc1	-85.4% (active)	-85.2% (active)	-69.4% (active)	-64.7% (active)	-83.5% (active)	-72.5% (active)	-9.83% (active)	-2.2% (active)	-52.1% (active)	-43.4% (active)	-54.7% (active)	-25% (active)	-17.3% (active)	-24.4% (active)	-26.8% (active)	-96.7% (active)	-19.7% (active)	22.5%	–
Cc1ccc(OCCn2c(C)nn(-c3ccc(Cl)cc3)c2=O)cc1	146%	105%	83.9%	131%	103%	93.7%	117%	99.9%	111%	97.1%	109%	113%	98.9%	113%	112%	124%	89.6%	103%	–
COc1cc2nc(Cl)nc(NCCO)c2cc1OC	125%	104%	94.8%	103%	98.3%	111%	79.7%	98.8%	101%	98.3%	98.3%	100%	102%	–	108%	111%	104%	112%	–
COc1ccc(-c2nc(-c3ccccc3)c(-c3ccccc3)n2C2CC2)cc1OC1CCCCC1	87.3%	73.3%	62.9%	92.3%	53.8%	58.4%	63.7%	30.5%	32.7%	48.7%	55.4%	83%	67.9%	89.4%	63.1%	58.4%	73.8%	55.3%	–
